Results published in PubChem BioAssay.

target: Torsin-1A-interacting protein 1 (Homo sapiens) (UniProt Q5JTV8); experiment: LAP1 binders from COS7 cell lysate, primary screen, small-molecule microarray, 635/667 nm fluorescence (AID 1116); details: COS7-hLAP1 lysate binding, 635 nm fluorescence, higher = more signal
Sequence (Q5JTV8 whole entry, looked up): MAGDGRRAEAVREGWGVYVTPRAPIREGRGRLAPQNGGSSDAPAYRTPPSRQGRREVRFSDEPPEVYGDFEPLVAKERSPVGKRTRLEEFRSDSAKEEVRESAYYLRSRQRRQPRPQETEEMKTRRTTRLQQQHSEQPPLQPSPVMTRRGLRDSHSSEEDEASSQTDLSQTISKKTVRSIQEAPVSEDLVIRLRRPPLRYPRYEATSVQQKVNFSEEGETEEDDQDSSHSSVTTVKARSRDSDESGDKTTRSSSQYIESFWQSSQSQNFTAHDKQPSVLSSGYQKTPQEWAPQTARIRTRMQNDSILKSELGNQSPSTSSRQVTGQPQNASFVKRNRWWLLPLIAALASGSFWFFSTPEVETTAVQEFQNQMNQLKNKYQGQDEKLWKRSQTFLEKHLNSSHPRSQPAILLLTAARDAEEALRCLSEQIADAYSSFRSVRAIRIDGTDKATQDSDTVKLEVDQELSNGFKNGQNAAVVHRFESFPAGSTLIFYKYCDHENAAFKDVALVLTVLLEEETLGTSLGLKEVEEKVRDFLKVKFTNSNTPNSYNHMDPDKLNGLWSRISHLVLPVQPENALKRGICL

Row | Structure (SMILES) | composite z-score
1 | COc1ccc([Si](C)(C)[C@@H]2[C@@H](CC(=O)N3Cc4ccccc4C[C@H]3CO)O[C@]3(C(=O)N(C)c4ccccc43)[C@H]2C)cc1 | 0.907
2 | O=C(N1CCCCC1)[C@@]1(CCS(=O)(=O)c2ccccc2)COC(c2ccc(OCCCO)cc2)=N1 | 1.51
3 | O=C1NC(=O)C2C1C=CC(C(O)CCc1ccccc1)N2Nc1ccc(Cl)cc1Cl (configuration not stated) | 1.97
4 | C=CCC(OC(C)=O)[C@@H]1[C@@H](N(Cc2cc3ccccc3o2)C(=O)c2ccc(-c3ccccc3)cc2)c2cc(OCCCO)ccc2N1C(=O)c1ccc2ccccc2c1 (some centres not stated) | 0.612
5 | CCOC(=O)C[C@H]1[C@H](OC(=O)Cc2ccc3c(c2)OCO3)[C@@H](NC(=O)Cc2ccc(OC)cc2)c2cc(OCCCO)ccc2N1C(=O)c1ccc2ccccc2n1 | 0.526
6 | COC(=O)c1c2oc(c1C(=O)OC)C(=O)N(Cc1ccccc1)Cc1cn(nn1)C[C@H](Cc1ccccc1)NC(=O)N[C@H](CO)CC2 | 0.678
7 | NC(N)=NCCCn1cc(CNC(=O)[C@@H](N)Cc2ccccc2)nn1 | 0.984
8 | NC(=O)N1C(=O)C2C(C1=O)C1C=C(CCCO)C2C(c2cccs2)N1Cc1cccc(OC(F)(F)F)c1 (configuration not stated) | 1.06
9 | CCOC(=O)C[C@H]1[C@H](OC(=O)c2cc3ccccc3oc2=O)[C@@H](NC(=O)Cc2ccc(OC)cc2)c2cc(OCCCO)ccc2N1C(=O)c1ccc2ccccc2n1 | 0.514
10 | COCCOC(=O)N1C(=O)[C@@]2(c3cc(C#CC4=CCCCC4)ccc31)[C@H](c1ccc(OCCO)cc1)N1[C@H](c3ccccc3)[C@H](c3ccccc3)OC(=O)[C@H]1[C@@H]2C(=O)NC[C@H](O)c1ccccc1 | 1.06
11 | COC(=O)c1nc2oc1CC[C@@H](CO)NC(=O)N(C)Cc1cnnn1C[C@H](Cc1ccccc1)NC2=O | 0.122
12 | CN1C(=O)C2C=CC(C(O)COCc3ccccc3)N(N(c3ccccc3)c3ccccc3)C2C1=O (configuration not stated) | 0.454
13 | COc1cc2c(cc1O)C(C)N(Cc1ccc([N+](=O)[O-])o1)CC2 (configuration not stated) | 0.961
14 | C=CCOC(=O)[C@H]1[C@@H]2C(=O)O[C@@H](c3ccccc3)[C@@H](c3ccccc3)N2[C@@H](c2ccc(OCCOC(=O)[C@@H]3C[C@@H]4C(=O)N[C@@H](CCCCN(C)C)C(=O)N4[C@@H]3c3ccc(O)cc3)cc2)[C@]12C(=O)Nc1ccccc12 | 1.17
15 | CCOC(=O)C1=C[C@@H](c2ccccc2)N(S(=O)(=O)c2ccc(C)cc2)[C@H]1c1ccccc1Cl | 0.731
16 | C[N+](C)(C)CCCCCCNC(=O)[C@H]1C[C@H]2C(=O)NCC(=O)N2[C@H]1c1ccc(O)cc1 | -0.489
17 | COc1cc(CO)cc(I)c1O[C@H]1C=C(C(=O)NCCO)C[C@@H](NCc2ccc(F)cc2)[C@@H]1O | 0.0217
18 | COC1OC[C@]2(C)[C@H]3C4=C(CN2C(=O)OC(C)(C)C)[C@H](C)C(CO)C(CO)C4CC[C@@H]13 (some centres not stated) | 2.14
19 | O=C1O[C@H](c2ccccc2)[C@H](c2ccccc2)N2[C@H]1[C@@H](C(=O)Nc1nc3ccccc3s1)[C@]1(C(=O)Nc3ccc(C#CCCO)cc31)[C@H]2c1ccc(O)cc1 | 0.799
20 | C=CCC(OC(C)=O)[C@@H]1[C@@H](N(Cc2cc3ccccc3o2)C(=O)Cc2ccc(F)cc2)c2cc(OCCCO)ccc2N1C(=O)c1ccc2ccccc2c1 (some centres not stated) | 0.0682
21 | OCCCC1=CC(c2ccc(CN3CCCC3)cc2)N(Cc2sc3ccccc3c2Cl)CC1 (configuration not stated) | -0.0337
22 | O=C1O[C@H](c2ccccc2)[C@H](c2ccccc2)N2[C@H]1[C@@H](C(=O)N1CCN(c3ncccn3)CC1)[C@]1(C(=O)Nc3ccc(C#CC4(O)CCCCCC4)cc31)[C@H]2c1ccc(OCCO)cc1 | 3.93
23 | O=C1C2C=CC(C(O)c3ccc(Br)cc3)N(Nc3ccccc3F)C2C(=O)N1c1ccccc1 (configuration not stated) | -0.147
24 | COCCOC(=O)N1C(=O)[C@@]2(c3cc(C#CCC(C(=O)OC)C(=O)OC)ccc31)[C@H](C(=O)N1CCc3cc(OC)c(OC)cc3C1)[C@H]1C(=O)O[C@H](c3ccccc3)[C@H](c3ccccc3)N1[C@@H]2c1ccc(OCCO)cc1 | 0.0568
25 | CC(CO)N1C(=O)[C@@H]2[C@H]3C(=O)OCC=C[C@H]3OC23C=CCN(CCN2CCOCC2)C(=O)[C@@H]13 (some centres not stated) | -0.469
26 | C=C(COC)C(=O)CC[C@@H](OC(=O)c1cccnc1)c1ccc(OCCO)cc1 | 0.975
27 | COC(=O)[C@@]1(Cc2ccc(OC)cc2)[C@H]2c3cc(C(=O)N4CCCC4)n(Cc4cccc5ccccc45)c3C[C@H]2CN1C(=O)c1ccccc1 | 1.3
